USP8 block – inhibitors of human USP8 deubiquitinase. P40818. purified USP8, Ub-rhodamine cleavage fluorescence, 30 min. inhibition, % at 20 µM. actives 4.2% (n = 47,000). AID 1645853
USP30 block – inhibitors of human USP30 deubiquitinase; Q70CQ3; purified USP30, Ub-rhodamine cleavage fluorescence; inhibition, % at 25 µM; actives 5.3% (n = 47,000)
OTUD3 inh – inhibitors of human OTUD3 deubiquitinase; purified OTUD3, Ub-rhodamine fluorescence, 2 h; AID 1645858; actives 0.7% (n = 47,000); inhibition, % at 25 µM
USP28 inh – inhibitors of human USP28 deubiquitinase; actives 3% (n = 47,000); Q96RU2; purified USP28, Ub-rhodamine cleavage fluorescence, 30 min; inhibition, % at 25 µM
USP10 block – human USP10 deubiquitinase inhibition. Q14694. purified USP10, Ub-rhodamine fluorescence, 60 min. inhibition, % at 20 µM. actives 1.1% (n = 47,000). AID 1645856
USP17 inh – inhibitors of human USP17 deubiquitinase; purified USP17, Ub-rhodamine cleavage fluorescence, 3 h; inhibition, % at 50 µM; actives 6.5% (n = 47,000); AID 1645855
Target sequence (A8MUK1 whole entry, looked up): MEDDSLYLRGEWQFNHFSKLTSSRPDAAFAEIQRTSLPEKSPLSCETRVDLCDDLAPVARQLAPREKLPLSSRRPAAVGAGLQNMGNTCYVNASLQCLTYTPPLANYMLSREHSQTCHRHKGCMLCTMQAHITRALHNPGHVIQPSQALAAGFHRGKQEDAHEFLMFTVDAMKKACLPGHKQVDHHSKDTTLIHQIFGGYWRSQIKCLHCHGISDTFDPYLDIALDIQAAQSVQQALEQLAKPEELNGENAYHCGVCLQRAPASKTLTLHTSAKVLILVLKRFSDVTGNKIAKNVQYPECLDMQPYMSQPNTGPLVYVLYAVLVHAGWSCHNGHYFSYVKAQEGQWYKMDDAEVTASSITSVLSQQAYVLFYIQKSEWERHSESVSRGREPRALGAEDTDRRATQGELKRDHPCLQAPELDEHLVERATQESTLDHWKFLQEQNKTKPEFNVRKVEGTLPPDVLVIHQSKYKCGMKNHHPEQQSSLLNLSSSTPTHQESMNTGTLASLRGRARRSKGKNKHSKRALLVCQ
Starred values were filed as active, the others as inactive. Rows were chosen to be rich in hits. Some 13% of all compounds tested hit in one or more screens of this group. No stated cut-off is given here; in the data, active means inhibition above about 30%; inactive means the rest.

How did CCc1ccccc1NC(=O)CSc1nnc(-c2ccccn2)n1-c1ccc(C)cc1 do in these assays?
USP8 block: 10; USP30 block: 35*; OTUD3 inh: 21; USP28 inh: 8; USP10 block: 5; USP17 inh: 2

What do the screens show for `O=C(NCc1ccncc1)c1ccc(-n2cccn2)c(C#Cc2cccnc2)c1`?
USP8 block: -110; USP30 block: -7; OTUD3 inh: -5; USP28 inh: -9; USP10 block: -1; USP17 inh: 43*

Results for O=C(COC(=O)c1ccc(Cl)s1)c1ccc2[nH]c(=O)[nH]c2c1 ?
USP8 block: 32*; USP30 block: -26; OTUD3 inh: -10; USP28 inh: 6; USP10 block: 11; USP17 inh: 42*

Results for Cc1cccc(OCC(=O)Nc2onc3c2CCCC3)c1 ?
USP8 block: 7; USP30 block: 12; OTUD3 inh: 8; USP28 inh: 20; USP10 block: 2; USP17 inh: 2

What do the screens show for `CC1CCC(NC(=O)C2CCCN2S(=O)(=O)c2ccc3nc(-c4ccccc4)[nH]c3c2)CC1` (centres undefined)?
USP8 block: 25; USP30 block: -9; OTUD3 inh: 3; USP28 inh: 18; USP10 block: 9; USP17 inh: 34*

Results for Oc1ccc(Br)cc1CNc1ccc(F)cc1 ?
USP8 block: 85*; USP30 block: 19; OTUD3 inh: 8; USP28 inh: 60*; USP10 block: 8; USP17 inh: 53*

How did Cc1ccc(Cn2c(=O)c3c(nc(N4CCOCC4)n3C)n(C)c2=O)cc1 do in these assays?
USP8 block: -17; USP30 block: 4; OTUD3 inh: -4; USP28 inh: -7; USP10 block: 0; USP17 inh: -15

What do the screens show for `Cc1cccc(Nc2ccccc2C(=O)OCC(=O)Nc2ccc(N3CCOCC3)cc2)c1C`?
USP8 block: 13; USP30 block: 19; OTUD3 inh: 12; USP28 inh: 8; USP10 block: 3; USP17 inh: 13

How did Cc1c(Cl)cccc1NC(=O)C(NS(=O)(=O)c1ccc2c(c1)OCCO2)C(C)C (centres undefined) do in these assays?
USP8 block: 16; USP30 block: -15; OTUD3 inh: 11; USP28 inh: 0; USP10 block: -3; USP17 inh: -1

How did CC(c1ccc(F)cc1)n1c(=O)[nH]c2c(-c3ccccn3)nsc2c1=O (centres undefined) do in these assays?
USP8 block: -8; USP30 block: -68; OTUD3 inh: -9; USP28 inh: -52; USP10 block: -7; USP17 inh: -26

Results for CCn1ccc2c(cc(C(=O)Nc3ccccc3F)n2C)c1=O ?
USP8 block: -43; USP30 block: -6; OTUD3 inh: -2; USP28 inh: 74*; USP10 block: 0; USP17 inh: 0

Results for O=C(c1cc2c([nH]1)CCCC2)N1CCC[C@H]1[C@H](O)c1nc2ccccc2s1 ?
USP8 block: 2; USP30 block: 14; OTUD3 inh: 6; USP28 inh: 14; USP10 block: 8; USP17 inh: 14

Results for CCn1c(CN2CCOCC2)nnc1SCC(=O)c1ccccc1 ?
USP8 block: 2; USP30 block: 6; OTUD3 inh: 18; USP28 inh: 5; USP10 block: 1; USP17 inh: 9

How did Cc1noc(C)c1COc1cccc(C(=O)Nc2ccccc2)c1 do in these assays?
USP8 block: 9; USP30 block: 6; OTUD3 inh: 4; USP28 inh: 17; USP10 block: 1; USP17 inh: 7

Results for CCc1noc(-c2c(C)cc(C)n2CC(=O)NCc2ccc(Cl)cc2)n1 ?
USP8 block: 15; USP30 block: 39*; OTUD3 inh: 10; USP28 inh: 10; USP10 block: -2; USP17 inh: 12

What do the screens show for `COc1ccc(CCNC(=O)Cn2c(=O)n(CCCC(=O)NC3CCCC3)c(=O)c3cc(Cl)ccc32)cc1OC`?
USP8 block: -13; USP30 block: 37*; OTUD3 inh: 9; USP28 inh: 5; USP10 block: -1; USP17 inh: 18

How did O=C(Cn1c(=O)n(-c2ccc(F)cc2)c2ncccc21)NCc1ccccc1 do in these assays?
USP8 block: 37*; USP30 block: 9; OTUD3 inh: 7; USP28 inh: 23; USP10 block: 7; USP17 inh: 18

Results for COc1ccc(NC(=O)Nc2ccc(F)c(-c3nnc(-c4ccccc4)o3)c2)c(OC)c1 ?
USP8 block: 7; USP30 block: 40*; OTUD3 inh: 12; USP28 inh: 3; USP10 block: 14; USP17 inh: 19

What do the screens show for `Cc1cc(-c2ccc(S(=O)(=O)NC3CCN(Cc4ccccc4)CC3)s2)on1`?
USP8 block: -6; USP30 block: -53; OTUD3 inh: -19; USP28 inh: -22; USP10 block: -2; USP17 inh: -16

Results for COc1ccc(C2(C(F)(F)F)NC(=O)Nc3nc(N4CCCC4)sc32)cc1 (centres undefined) ?
USP8 block: -50; USP30 block: -386; OTUD3 inh: -107; USP28 inh: -140; USP10 block: -6; USP17 inh: -116

What do the screens show for `O=C(CSc1nnc2c(n1)[nH]c1ccccc12)NCc1ccc(C(=O)O)cc1`?
USP8 block: 6; USP30 block: 5; OTUD3 inh: -2; USP28 inh: -5; USP10 block: 2; USP17 inh: -13

Results for Cc1ccc(-c2noc(Cn3ccnc3C)n2)cc1 ?
USP8 block: 3; USP30 block: -22; OTUD3 inh: 5; USP28 inh: 13; USP10 block: -2; USP17 inh: 2

What do the screens show for `O=C(/C=C/c1c(F)cccc1Cl)N1CCc2ccccc2C1`?
USP8 block: 93*; USP30 block: 29; OTUD3 inh: 30; USP28 inh: 43*; USP10 block: 9; USP17 inh: 75*

What do the screens show for `COc1ccc(-c2cc3nc(NCCc4ccc(S(N)(=O)=O)cc4)ccn3n2)cc1`?
USP8 block: -63; USP30 block: 10; OTUD3 inh: -23; USP28 inh: 17; USP10 block: -5; USP17 inh: 41*

How did O=C(Nc1ccncc1)c1nc2c(s1)CCN(C(=O)c1cccnc1)CC2 do in these assays?
USP8 block: 2; USP30 block: 17; OTUD3 inh: 12; USP28 inh: 6; USP10 block: 5; USP17 inh: 9

How did CC(NC(=O)Cc1nnc(-c2cnccn2)o1)c1ccc(F)cc1 (centres undefined) do in these assays?
USP8 block: -6; USP30 block: -1; OTUD3 inh: 1; USP28 inh: 0; USP10 block: 3; USP17 inh: -2

What do the screens show for `Cc1cccc(C(=O)Nc2noc3nc(C)ccc23)c1`?
USP8 block: 3; OTUD3 inh: -1; USP10 block: 3; USP17 inh: 36*

Bioassay records from PubChem BioAssay.
